Assay [1] in a line: qHTS assay to identify small molecule agonists of the RXR signaling pathway - cell viability counter screen (AID 1159529). Note: nearly all actives have a fitted effect of over 50% in size. Summed up:
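HEK 293T RXRa-bla cells, 2% CS-FBS; 5 h settle; cpd 16 h 37 C, 5% CO2; CellTiter-Glo 30 min RT, luminescence. Tetraoctyl ammonium bromide as positive control.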
In general terms: qHTS replaces the single test concentration by a dilution series.

Assay [2] is described as follows: qHTS assay to identify small molecule antagonists of the retinoid acid receptor (RAR) signaling pathway - cell viability counter screen (AID 1159551). Note: nearly all actives have a fitted effect of over 35% in size. Summed up: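 Cytotoxicity counter screen: ATP content quantified by CellTiter-Glo luminescence in C3RL4 cells treated 6 hr at 37 C with compound and retinol (1 uM final). Cells plated at 1,000/well and cultured overnight before dosing.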

Assay [3] in a line: qHTS assay to identify small molecule antagonists of the retinoic acid receptor (RAR) signaling pathway (AID 1159552; note: nearly all actives have a fitted effect of over 50% in size). The method, boiled down:
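Cells of the C3RL4 line were seeded, incubated overnight, then dosed with compounds in DMSO followed immediately by retinol (1 uM final). Six hours later luciferase detection reagent went in; signal was measured after 30 min at RT.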

Assay [4] is described as follows: qHTS assay to identify small molecule agonists of the retinoic acid receptor (RAR) signaling pathway (AID 1159553). Summed up:
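Luminescence was measured 30 min after luciferase reagent addition at room temperature. Before that, C3RL4 reporter cells (1,000 per well, plated overnight) were treated with compound for 6 hr at 37 C and 5% CO2.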

Structures are written as SMILES. Where “and” joins values, the source holds several entries; their conditions need not be identical. Equal values may be shown once. Results filed as inconclusive are left out. The source holds several records for some structures; these can differ, active in one and inactive in another. Calls of active or inactive are those of the source. Calls come from the whole dose curve; as a rule, active = well fitted curve in the direction sought with a large enough effect in the repeat runs; inconclusive = weak or mixed curves; inactive = no such curve, though single readings can be large; an effect the other way counts as inactive or inconclusive.
Potency is the fitted concentration of half-maximal effect.

On to `CCN(CC)CCc1c[nH]c2ccccc12`, for which the Potency result in assay [1], in assay [2] and in assay [3] was “inactive” each time.

`C[C@]12Cc3cn[nH]c3C[C@@H]1CC[C@@H]1[C@@H]2CC[C@@]2(C)[C@H]1CC[C@]2(C)O`: in assay [1], the Potency was 6.01 µM (active). The Potency result in assay [2] and in assay [3] was “inactive” in each case.

Consider `O=P(Cl)(Cl)Cl`, for which the Potency result in assay [1], in assay [2] and in assay [3] was “inactive” throughout.

In the case of `c1ccc2c(c1)cc1ccc3cccc4ccc2c1c34`, the Potency entry in assay [1], in assay [2] and in assay [3] was “inactive” throughout.

For the molecule `ClC1(Cl)C2(Cl)C3(Cl)C4(Cl)C(Cl)(Cl)C5(Cl)C3(Cl)C1(Cl)C5(Cl)C24Cl` (stereo not given), the Potency entry in assay [1], in assay [2] and in assay [3] was “inactive” in each case.

With `O=C1C(Cl)=C(Cl)C(=O)C(Cl)=C1Cl`, the Potency in assay [1] was 38.9 µM (active); in assay [2], 60.9 µM (active) and inactive; in assay [3] it was 54.3 µM (active) and 61.1 µM (active).

For the molecule `CCCCON=O`, the Potency entry in assay [1], in assay [2] and in assay [3] was “inactive” in each case.

Take `BrCC(Br)(Br)Br`: the Potency result in assay [1], in assay [2] and in assay [3] was “inactive” throughout.

On to `COCCC#N`, for which the Potency result in assay [1], in assay [2] and in assay [3] was “inactive” each time.

On to `COC(=O)/C=C(\C)OP(=O)(OC)OC`, for which the Potency result in assay [1], in assay [2] and in assay [3] was “inactive” each time.

`NC(=O)C(Cl)Cl`: the Potency entry in assay [1], in assay [2] and in assay [3] was “inactive” throughout.

With `C=C(C)C(=O)[O][Sn]([CH2]CCC)([CH2]CCC)[CH2]CCC`, the Potency in assay [1] was 1.1 µM (active); in assay [2], 7.7 µM (active); in assay [3], 2.73 µM (active).

For `CCOC(=O)Cc1ccccc1`, the Potency result in assay [1], in assay [2] and in assay [3] was “inactive” throughout.

Consider `CC1(C)[C@H](/C=C2\CCSC2=O)[C@@H]1C(=O)OCc1coc(Cc2ccccc2)c1`, for which the Potency result in assay [1], in assay [2] and in assay [3] was “inactive” throughout.

In the case of `CC(C)C(Nc1ccc(C(F)(F)F)cc1Cl)C(=O)OC(C#N)c1cccc(Oc2ccccc2)c1` (stereo not given), the Potency entry in assay [1], in assay [2] and in assay [3] was “inactive” each time.

As for `[F][Sn]([c]1ccccc1)([c]1ccccc1)[c]1ccccc1`, the values for the Potency in assay [1], in assay [2] and in assay [3] were 0.692 µM (active), 17.2 µM (active) and 0.243 µM (active), respectively.

Consider `COc1ccc2c3c1O[C@H]1[C@H](O)CC[C@H]4[C@@H](C2)N(C)CC[C@@]341`, for which the Potency entry in assay [1], in assay [2] and in assay [3] was “inactive” in each case.

In the case of `CCCCC(CC)COC(=O)OOC(C)(C)C` (stereo not given), the Potency entry in assay [1], in assay [2] and in assay [3] was “inactive” throughout.

For `ClSC(Cl)(Cl)Cl`, the Potency entry in assay [1], in assay [2] and in assay [3] was “inactive” in each case.

Turning to `COc1ccc2[nH]cc(CCN(C(C)C)C(C)C)c2c1`, the Potency result in assay [1], in assay [2] and in assay [3] was “inactive” in each case.

`O=[N+]([O-])c1cc(C(F)(F)F)c(Cl)c([N+](=O)[O-])c1Nc1ncc(C(F)(F)F)cc1Cl`: the results for the Potency in assay [1], in assay [2] and in assay [3] were 7.76 µM (active), 54.5 µM (active) and 30.6 µM (active), respectively.

On to `[O]=[Cr][O][Cr]=[O]`, for which the Potency entry in assay [1], in assay [2] and in assay [3] was “inactive” throughout.

As to `S=C=NCCc1ccccc1`, the Potency result in assay [1], in assay [2] and in assay [3] was “inactive” in each case.

With `O=C1C2(Cl)C3(Cl)C4(Cl)C(Cl)(Cl)C5(Cl)C3(Cl)C1(Cl)C5(Cl)C24Cl` (stereo not given), the Potency in assay [1] was 24.1 µM (active) and 41.8 µM (active); in assay [2] it was 47.8 µM (active); in assay [3], 21.3 µM (active) and 29.3 µM (active).

As for `CCC[CH2][Sn]([CH2]CCC)([CH2]CCC)[CH2]CCC`, the values for the Potency in assay [1], in assay [2] and in assay [3] were 21.9 µM (active), 43.3 µM (active) and 9.69 µM (active), respectively.

Consider `C[C@H]1[C@H](c2ccc(Cl)cc2)SC(=O)N1C(=O)NC1CCCCC1`, for which the Potency result in assay [1], in assay [2], in assay [3] and in assay [4] was “inactive” in each case.

Regarding `Oc1cc(Cl)c(Cl)c(Cl)c1Cl`, the Potency result in assay [1], in assay [2] and in assay [4] was “inactive” each time. In assay [3], the Potency was 53.2 µM (active).

Regarding `C#CC1(O)CCCCC1`, the Potency entry in assay [1], in assay [2], in assay [3] and in assay [4] was “inactive” each time.

Regarding `c1csc(-c2ccc(-c3cccs3)s2)c1`, the Potency result in assay [1], in assay [2] and in assay [3] was “inactive” in each case. Besides, the Potency in assay [4] is 1.72 µM (active).

As to `CCOC(=O)CCN(SN(C)C(=O)Oc1cccc2c1OC(C)(C)C2)C(C)C`, the Potency result in assay [1], in assay [2] and in assay [4] was “inactive” throughout. Besides, the Potency in assay [3] is 61.1 µM (active).

As to `CCCCCCCCCCCCCCn1cc[n+](C)c1`, the Potency in assay [1] was 19.5 µM (active); in assay [2] it was 54.6 µM (active) and 60.4 µM (active); in assay [3] it was 13.7 µM (active) and 24.1 µM (active) and inactive. Further, the Potency entry in assay [4] was “inactive”.

`CN/C(=N\[N+](=O)[O-])NCc1cnc(Cl)s1`: the Potency result in assay [1], in assay [2], in assay [3] and in assay [4] was “inactive” in each case.

In the case of `CC1CCCC1`, the Potency result in assay [1], in assay [2], in assay [3] and in assay [4] was “inactive” in each case.

As for `CN(C)CCc1c[nH]c2ccccc12`, the Potency result in assay [1], in assay [2], in assay [3] and in assay [4] was “inactive” each time.

On to `Oc1ccc([C@H]2CNCc3c2ccc(O)c3O)cc1O`, for which the Potency result in assay [1], in assay [2] and in assay [3] was “inactive” each time. Moreover, the Potency in assay [4] is 23.7 µM (active).

For the origin of these results see PubChem BioAssay (Tox21).
